Experimental findings from the supplement of paper PMC12636033 are described below.

± gives the standard deviation of the averaged measurements. The full ranking holds about 33,000 sequences; the median of “E-score (rank enrichment, -0.5 to 0.5)” is about -0.0028, and the highest 2% start at about 0.23. Only a selection was taken, and the highest values are over-represented in it overall.

This assay concerns 2Sb-muMax20 (muMax20 with two 1,3-bis(methyl)benzene Cys staples, A13C/A17C and Q88C/A92C, C-terminal Lys). Briefly: PBM 8-mer E-score (E-score (rank enrichment, -0.5 to 0.5)); higher = stronger preferential binding. The procedure:
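Protein binding microarray (universal PBM chip covering all 10-mers in fixed probe flanks) with chemically synthesized human Max(13-93) bHLH-LZ analogs (not full-length Max) bearing noncanonical residues (hArg, Tha, Aib, Nle at 65) and aromatic Cys staples. Read-out per 8-mer (and its reverse complement): E-score (rank-based enrichment, -0.5 to 0.5) and Z-score of median probe intensity.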
AGGTCCGA: the “PBM 8-mer E-score” value amounted to -0.128 ± 0.028.
In the case of CCCTACGC, the “PBM 8-mer E-score” value was 0.0539 ± 0.023.
In the case of ATTATACG, the “PBM 8-mer E-score” value was determined as 0.0799 ± 0.014.
The result for ACTGAAAA reads 0.0674 ± 0.026; that for GAGTGCCA, -0.0641 ± 0.028; that for ACGTGATC, 0.187 ± 0.028.
To CACATGTG belongs 0.395 ± 0.00083; to CATATGGA, 0.0953 ± 0.063; to ATAAACGA, 0.233 ± 0.029.
Take ATACAGTC: the “PBM 8-mer E-score” value is -0.00634 ± 0.095.
With ACACTGCA, the “PBM 8-mer E-score” value was -0.0884 ± 0.039.
The result for CTAGGGGA reads 0.117 ± 0.028; that for TATATACA, 0.173 ± 0.0038.
Regarding CATAATTA, the “PBM 8-mer E-score” value was found to be 0.203 ± 0.039.
With ATTTTATG, the “PBM 8-mer E-score” value was 0.0605 ± 0.031.
The result for GATTAAGA reads 0.129 ± 0.0066.
In the case of GAAAACAA, the “PBM 8-mer E-score” value came out at 0.244 ± 0.069.
The result for TAATGCGA reads 0.018 ± 0.0008; that for TACTAATA, 0.112 ± 0.037.
Consider ACTCTTTG, for which the “PBM 8-mer E-score” value was 0.0269 ± 0.0091.
As for ATCGACGC, the “PBM 8-mer E-score” value is 0.0538 ± 0.027.
To GTTTTGCA belongs 0.0867 ± 0.05; to CAAGGAGA, -0.121 ± 0.026; to ATGGAAGG, -0.00186 ± 0.021.
For AGGCGCTA, the “PBM 8-mer E-score” value was -0.116 ± 0.03.
Regarding CCCCGTAA, the “PBM 8-mer E-score” value turned out to be 0.276 ± 0.014.
To CATCCTGG belongs -0.145 ± 0.035.
As to GCCACTCC, the “PBM 8-mer E-score” value stood at -0.166 ± 0.023.
Regarding GACCCATA, the “PBM 8-mer E-score” value is 0.23906 ± 6.4e-05.
With CTGTGGTC, the “PBM 8-mer E-score” value was found to be -0.235 ± 0.017.
As to CACGCGGA, the “PBM 8-mer E-score” value stood at 0.28 ± 0.036.
Regarding CTAAGTAC, the “PBM 8-mer E-score” value was found to be 0.0248 ± 0.0083.
On to AATATACT, for which the “PBM 8-mer E-score” value was determined as 0.0704 ± 0.03.
To CAGGCAAG belongs -0.0204 ± 0.051; to CACGTGAA, 0.369 ± 0.02; to AAGCAATT, 0.187 ± 0.017.
As to AAACTAGA, the “PBM 8-mer E-score” value is 0.08188 ± 0.00023.
As to ATAGGGCG, the “PBM 8-mer E-score” value stood at 0.138 ± 0.0092.
For CGTACCCC, the “PBM 8-mer E-score” value amounted to 0.246 ± 0.015.
On to CATATATG, for which the “PBM 8-mer E-score” value stood at 0.305 ± 0.007.
For the sequence ATTACTAC, the “PBM 8-mer E-score” value came out at 0.296 ± 0.011.
AACCATTA: the “PBM 8-mer E-score” value came to 0.276 ± 0.005.
Turning to CTCCCGGC, the “PBM 8-mer E-score” value stood at -0.268 ± 0.0042.
On to AATATGGG, for which the “PBM 8-mer E-score” value turned out to be 0.178 ± 0.024.
Consider AGCTAAAA, for which the “PBM 8-mer E-score” value was found to be -0.0318 ± 0.011.
For AAACGACG, the “PBM 8-mer E-score” value is 0.0001 ± 0.01.
Take AAACCTAG: the “PBM 8-mer E-score” value worked out at 0.000475 ± 0.031.
On to GGCTTCGA, for which the “PBM 8-mer E-score” value was -0.0528 ± 0.016.
For CAGCTCAG, the “PBM 8-mer E-score” value is -0.0712 ± 0.0083.
Turning to ATATATAT, the “PBM 8-mer E-score” value is 0.00253 ± 0.052.
Turning to ACTAATAG, the “PBM 8-mer E-score” value was determined as 0.261 ± 0.027.
Consider CTTTATCC, for which the “PBM 8-mer E-score” value was 0.0138 ± 0.00086.
To GTTAGTTA belongs 0.108 ± 0.058.
On to AGGGGCTC, for which the “PBM 8-mer E-score” value is 0.0348 ± 0.035.
Take CAACACAA: the “PBM 8-mer E-score” value is 0.0293 ± 0.052.
Consider GTATAATA, for which the “PBM 8-mer E-score” value amounted to 0.226 ± 0.012.
As for AGAATTGG, the “PBM 8-mer E-score” value stood at 0.092 ± 0.037.
For the sequence GACAAGTC, the “PBM 8-mer E-score” value worked out at -0.141 ± 0.038.
As to ATCAAGAA, the “PBM 8-mer E-score” value worked out at 0.121 ± 0.044.
The result for CAATGAGC reads -0.0934 ± 0.018; that for GGTTTATA, 0.047 ± 0.079.
Consider CCATGGGG, for which the “PBM 8-mer E-score” value was -0.134 ± 0.03.
As for CGAACAAA, the “PBM 8-mer E-score” value was 0.261 ± 0.021.
The result for AATAATTA reads 0.269 ± 0.06; that for AAGCCGCC, -0.0339 ± 0.045.
To AGCGATCA belongs -0.298 ± 0.021; to AGTATTCC, 0.115 ± 0.061.
As to GATAATAC, the “PBM 8-mer E-score” value was determined as 0.234 ± 0.042.
CATTTCCG: the “PBM 8-mer E-score” value was found to be -0.0659 ± 0.0054.
To GAACCTTA belongs 0.14 ± 0.038; to ATACTTTA, 0.254 ± 0.079.
As to CCGTATAC, the “PBM 8-mer E-score” value was 0.0522 ± 0.032.
As to CGCATTAA, the “PBM 8-mer E-score” value amounted to 0.0701 ± 0.0015.
To CACAGCAC belongs -0.0272 ± 0.038; to AACAATGG, 0.0925 ± 0.024.
As to AACATAAA, the “PBM 8-mer E-score” value came to 0.145 ± 0.0096.
As for TCCTAAGA, the “PBM 8-mer E-score” value worked out at -0.186 ± 0.031.
As for AACAGAAA, the “PBM 8-mer E-score” value was 0.0674 ± 0.036.
As for CCGTATGA, the “PBM 8-mer E-score” value was determined as -0.0951 ± 0.073.
For TCCCCTAA, the “PBM 8-mer E-score” value stood at 0.196 ± 0.03.
In the case of ATGGGGGA, the “PBM 8-mer E-score” value is 0.071 ± 0.032.
Regarding ACACATGT, the “PBM 8-mer E-score” value amounted to 0.334 ± 0.0089.
Turning to GAAGGGGA, the “PBM 8-mer E-score” value is -0.0692 ± 0.0026.
Regarding ATATTAAC, the “PBM 8-mer E-score” value was found to be 0.22 ± 0.076.
To CATCTACA belongs 0.137 ± 0.025; to AACAAACC, 0.0286 ± 0.068.
As for CACTTAAG, the “PBM 8-mer E-score” value amounted to 0.0265 ± 0.011.
For the sequence CATCCATG, the “PBM 8-mer E-score” value was -0.0304 ± 0.072.
